Data from PubChem BioAssay AID1159580 (chemical genetic matrix, 2015).
The campaign covered roughly 5,500 compounds. About 2,000 (36%) were called active. Another 18% or so got no clear call; they are omitted. Rule as the data show it: active = normalized growth mostly below about 0.91 (no sharp cut-off); inconclusive = no clear call, values can overlap the other calls; inactive = mostly above about 0.92. Some of the results follow.

Experiment: chemical genetic growth profiling, strain panel (AID 1159580);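 also: tested at 20 µM; growth read once vehicle control cultures reached saturation at 30 °C; 1 = growth at the plate median or of vehicle wells; lower values mean less growth of the strain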
Conditions: growth OD

Measured: normalized growth

CC1(C)S[C@@H]2[C@H](NC(=O)C(C(=O)O)c3ccccc3)C(=O)N2[C@H]1C(=O)O (stereo partly drawn)
inactive: S. cerevisiae deletion strains, locus YJR075W, strain HOC1, hits give low values 0.987 | S. cerevisiae deletion strains, locus YKL009W, strain mrt4, hits give low values 0.971 | S. cerevisiae deletion strains, locus YKL068W, hits give low values 0.994 | S. cerevisiae deletion strains, locus YKL085W, strain MDH1 (second series), hits give low values 1 | S. cerevisiae deletion strains, locus YKL085W, strain MDH1, hits give low values 1 | S. cerevisiae deletion strains, locus YKL160W, strain elf1, hits give low values 1 | S. cerevisiae deletion strains, locus YKR001C, strain vps1, hits give low values 0.982 | S. cerevisiae deletion strains, locus YKR026C, strain gcn3, hits give low values 0.985 | S. cerevisiae deletion strains, locus YKR091W, strain srl3, hits give low values 0.975 | S. cerevisiae deletion strains, locus YLL001W, strain dnm1, hits give low values 0.932 | S. cerevisiae deletion strains, locus YLL026W, hits give low values 0.96 | S. cerevisiae deletion strains, locus YLL041C, strain sdh2, hits give low values 0.982 | S. cerevisiae deletion strains, locus YLR027C, strain aat2, hits give low values 0.976 | S. cerevisiae deletion strains, locus YLR039C, strain RIC1, hits give low values 0.989 | S. cerevisiae deletion strains, locus YLR058C, strain SHM2, hits give low values 0.989 | S. cerevisiae deletion strains, locus YLR102C, strain apc9, hits give low values 0.997 | S. cerevisiae deletion strains, locus YLR113W, strain HOG1, hits give low values 0.992 | S. cerevisiae deletion strains, locus YLR221C, strain rsa3, hits give low values 0.928 | S. cerevisiae deletion strains, locus YLR258W, strain gsy2, hits give low values 0.967 | S. cerevisiae deletion strains, locus YLR262C, strain YPT6 (second series), hits give low values 1 | S. cerevisiae deletion strains, locus YLR262C, strain YPT6, hits give low values 1 | S. cerevisiae deletion strains, locus YLR268W, strain sec22, hits give low values 0.987 | S. cerevisiae deletion strains, locus YLR320W, strain mms22, hits give low values 0.967 | S. cerevisiae deletion strains, locus YLR330W, strain CHS5, hits give low values 0.992 | S. cerevisiae deletion strains, locus YLR342W, strain FKS1 (second series), hits give low values 0.998 | S. cerevisiae deletion strains, locus YLR342W, strain FKS1, hits give low values 0.982 | S. cerevisiae deletion strains, locus YLR357W, strain rsc2, hits give low values 0.967 | S. cerevisiae deletion strains, locus YLR370C, strain arc18, hits give low values 0.926 | S. cerevisiae deletion strains, locus YLR371W, strain rom2, hits give low values 0.988 | S. cerevisiae deletion strains, locus YLR384C, strain iki3, hits give low values 0.969 | S. cerevisiae deletion strains, locus YLR418C, strain cdc73, hits give low values 0.984 | S. cerevisiae deletion strains, locus YML016C, strain PPZ1, hits give low values 0.99 | S. cerevisiae deletion strains, locus YML032C, strain rad52, hits give low values 0.981 | S. cerevisiae deletion strains, locus YML120C, strain ndi1, hits give low values 0.946 | S. cerevisiae deletion strains, locus YML124C, strain tub3, hits give low values 1 | S. cerevisiae deletion strains, locus YMR058W, strain fet3, hits give low values 0.971 | S. cerevisiae deletion strains, locus YMR078C, strain ctf18, hits give low values 0.985 | S. cerevisiae deletion strains, locus YMR125W, strain sto1, hits give low values 0.956 | S. cerevisiae deletion strains, locus YMR129W, hits give low values 1 | S. cerevisiae deletion strains, locus YMR205C, strain PFK2, hits give low values 0.98 | S. cerevisiae deletion strains, locus YMR223W, strain ubp8, hits give low values 0.987 | S. cerevisiae deletion strains, locus YMR231W, strain pep5, hits give low values 0.988 | S. cerevisiae deletion strains, locus YMR307W, strain GAS1, hits give low values 0.917 | S. cerevisiae deletion strains, locus YNL067W, strain RPL9B, hits give low values 1 | S. cerevisiae deletion strains, locus YNL071W, strain lat1, hits give low values 0.995 | S. cerevisiae deletion strains, locus YNL153C, strain GIM3, hits give low values 0.989 | S. cerevisiae deletion strains, locus YNL183C, strain NPR1, hits give low values 0.94 | S. cerevisiae deletion strains, locus YNL209W, strain ssb2, hits give low values 0.969 | S. cerevisiae deletion strains, locus YNL233W, strain BNI4, hits give low values 0.975 | S. cerevisiae deletion strains, locus YNL248C, strain rpa49, hits give low values 1.02 | S. cerevisiae deletion strains, locus YNL250W, strain rad50, hits give low values 0.975 | S. cerevisiae deletion strains, locus YNL271C, strain bni1, hits give low values 0.984 | S. cerevisiae deletion strains, locus YNL298W, strain CLA4, hits give low values 0.99 | S. cerevisiae deletion strains, locus YNL307C, strain MCK1, hits give low values 0.992 | S. cerevisiae deletion strains, locus YNL322C, strain KRE1 (second series), hits give low values 0.971 | S. cerevisiae deletion strains, locus YNL322C, strain KRE1, hits give low values 0.997 | S. cerevisiae deletion strains, locus YNR049C, strain mso1, hits give low values 0.962 | S. cerevisiae deletion strains, locus YNR052C, strain pop2, hits give low values 0.983 | S. cerevisiae deletion strains, locus YOL006C, strain TOP1, hits give low values 0.985 | S. cerevisiae deletion strains, locus YOL012C, strain htz1 1.06 | S. cerevisiae deletion strains, locus YOL147C, strain pex11, hits give low values 0.982 | S. cerevisiae deletion strains, locus YOR001W, strain rrp6, hits give low values 1 | S. cerevisiae deletion strains, locus YOR061W, strain CKA2, hits give low values 0.994 | S. cerevisiae deletion strains, locus YOR069W, strain VPS5, hits give low values 0.991 | S. cerevisiae deletion strains, locus YOR070C, strain gyp1, hits give low values 0.972 | S. cerevisiae deletion strains, locus YOR080W, strain dia2, hits give low values 0.972 | S. cerevisiae deletion strains, locus YOR083W, strain WHI5, hits give low values 0.994 | S. cerevisiae deletion strains, locus YOR106W, strain vam3, hits give low values 0.993 | S. cerevisiae deletion strains, locus YOR136W, strain idh2, hits give low values 0.98 | S. cerevisiae deletion strains, locus YOR144C, strain elg1, hits give low values 0.983 | S. cerevisiae deletion strains, locus YOR184W, strain ser1, hits give low values 0.978 | S. cerevisiae deletion strains, locus YOR231W, strain MKK1, hits give low values 1.04 | S. cerevisiae deletion strains, locus YOR265W, strain rbl2, hits give low values 0.964 | S. cerevisiae deletion strains, locus YOR270C, strain vph1, hits give low values 0.978 | S. cerevisiae deletion strains, locus YOR290C, strain snf2, hits give low values 0.961 | S. cerevisiae deletion strains, locus YOR316C, strain cot1, hits give low values 0.981 | S. cerevisiae deletion strains, locus YPL051W, strain arl3, hits give low values 0.992 | S. cerevisiae deletion strains, locus YPL078C, strain atp4, hits give low values 1.01 | S. cerevisiae deletion strains, locus YPL106C, strain sse1, hits give low values 0.937 | S. cerevisiae deletion strains, locus YPL240C, strain hsp82, hits give low values 0.971 | S. cerevisiae deletion strains, locus YPL241C, strain CIN2, hits give low values 0.997 | S. cerevisiae deletion strains, locus YPL256C, strain CLN2, hits give low values 1.03 | S. cerevisiae deletion strains, locus YPR119W, strain clb2, hits give low values 0.991 | S. cerevisiae deletion strains, locus YPR141C, strain kar3, hits give low values 0.977 | S. cerevisiae deletion strains, locus YPR163C, strain tif3, hits give low values 0.989 | S. cerevisiae deletion strains, locus YPR167C, strain met16, hits give low values 0.99 | S. cerevisiae deletion strains, strain wtn01, hits give low values 0.984 | S. cerevisiae strains, strain wild type, hits give low values 0.999
